# Assay outcomes from PubChem.
# HP1b chromo inh – HP1-beta chromodomain-methylated histone interaction inhibition | Potency, µM (doses to about 114 µM), inactives show at the top dose activity change, negative = inhibition, hits mostly inhibitors | AlphaScreen HP1-beta / biotin-H3K9me3 peptide binding | P83916 | hit rate 0.56% among 390,000 | AID 540317; also: nearly all actives have a fitted effect of over 70% in size
# Target sequence (P83916 whole entry, looked up): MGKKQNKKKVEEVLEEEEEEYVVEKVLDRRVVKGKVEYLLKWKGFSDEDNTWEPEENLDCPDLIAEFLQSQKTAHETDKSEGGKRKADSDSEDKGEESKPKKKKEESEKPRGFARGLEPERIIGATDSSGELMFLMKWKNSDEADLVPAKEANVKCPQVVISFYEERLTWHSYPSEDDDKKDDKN
#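 AlphaScreen: HP1-beta (50 nM) preformed 30 min with biotin-H3(1-18)K9me3 peptide (50 nM) in PBS pH 7.4, 0.01% Tween-20. Compound added for 30 min at RT, then streptavidin donor/nickel chelate acceptor beads (10 ug/mL) for 30 min.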
# BAZ2B inh – BAZ2B (human) inhibition; hit rate 4.4% among 360,000; AlphaScreen BAZ2B-H3K14Ac peptide displacement; Potency, µM (highest dose often 114 µM), without a hit: at the top dose activity change, negative = inhibition, hits mostly inhibitors; AID 504333; also: % is scaled to controls: 0 for no effect and ±100 for the full control effect; nearly all actives have a fitted effect of over 60% in size
#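 BAZ2B (50 nM) with biotin-H3(5-23)K14Ac peptide (50 nM) in PBS pH 7.4, 0.01% Tween-20, preformed 30 min, then compound 30 min at room temperature; top concentration 110uM. AlphaScreen streptavidin donor/nickel chelate acceptor beads (10 ug/mL final), 20 min dark, signal read.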
# G9a inh – inhibitors of human histone lysine methyltransferase G9a; Q96KQ7; hit rate 8.8% among 350,000; G9a H3K9 monomethylation, AlphaScreen, 2 h; Potency, µM (highest dose often 102 µM), without a hit: top-dose activity, negative = inhibition, actives largely listed as inhibitors; also: % is scaled to controls: 0 for no effect and ±100 for the full control effect; nearly all actives have a fitted effect of over 75% in size
# Target sequence (Q96KQ7 913-1193 limits assumed): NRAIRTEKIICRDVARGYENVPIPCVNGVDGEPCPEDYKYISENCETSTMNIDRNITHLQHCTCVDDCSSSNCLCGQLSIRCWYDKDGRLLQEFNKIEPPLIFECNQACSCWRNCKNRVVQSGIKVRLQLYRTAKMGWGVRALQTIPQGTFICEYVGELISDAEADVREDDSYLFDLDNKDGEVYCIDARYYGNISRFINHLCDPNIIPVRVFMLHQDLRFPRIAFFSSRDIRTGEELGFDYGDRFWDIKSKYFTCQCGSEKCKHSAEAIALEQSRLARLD
#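 Compounds were preincubated with 20 nM G9a for 15 min, after which biotinylated H3K9 peptide (500 nM) and SAM (20 uM) started a 2 h room-temperature reaction. Monomethylated product was quantified by antibody-based AlphaScreen chemiluminescence.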
# Sfp inh – inhibitors of Bacillus subtilis Sfp phosphopantetheinyl transferase | Biochemical Sfp PPTase activity, qHTS | Q9F4F7 | hit rate 3.5% among 310,000 | Potency, µM, for inactives: largest response in the series, negative = inhibition, usual class: inhibitors;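 also: the enzyme is Sfp with the accession as filed and its product quenches rhodamine fluorescence; 0% = enzyme reaction without inhibitor and -100% = no enzyme wells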
#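 Fluorescence-quenching assay with 15 nM Sfp, 5 uM rhodamine-CoA and 12.5 uM BHQ-2-labelled ybbR peptide in pH 7.6 Hepes/MgCl2 buffer. Enzyme was pre-incubated with compound for 15 min at room temperature. Rate was taken from the 30-min fluorescence change (525/598 nm).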
# JMJD2A Tudor inh – inhibitors of human JMJD2A Tudor domain. hit rate 4.4% among 390,000. AlphaScreen JMJD2A-Tudor / H3K4me3 peptide binding. Potency, µM (titrated, usually from 114 µM), for the others: at the highest dose activity change, negative = inhibition, hits mostly inhibitors. O75164; also: % is scaled to controls: 0 for no effect and ±100 for the full control effect; nearly all actives have a fitted effect of over 50% in size
# L3MBTL1 block – L3MBTL1 (human) inhibition; Potency, µM (series often up to 57.1 µM), inactives show top-dose activity, negative = inhibition, actives largely listed as inhibitors; AlphaScreen L3MBTL1–H3K9me1 peptide binding; hit rate 0.66% among 230,000; Q9Y468; also: % is scaled to controls: 0 for no effect and ±100 for the full control effect; nearly all actives have a fitted effect of over 60% in size
#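 Read-out is AlphaScreen signal from streptavidin donor and nickel chelate acceptor beads (10 ug/mL final each) bridging L3MBTL1 (50 nM) and biotinylated K9-monomethylated H3(1-15) peptide (75 nM), after 30 min compound exposure at room temperature.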
# The depositor's hits bear a star; u = inconclusive; x = not tested or not shown; ! = not confirmed by another sample; [ ] = dose if it differs, or a comment. Shown are actives, neighbours in structure and some others; about 12% of the full set was active somewhere. Calls follow the shape of the dose curve; as a rule, active = well fitted curve in the direction sought with a large enough effect; inconclusive = small, poorly fitted or top-dose-only effect, or another doubt; inactive = no such curve, though single readings can be large; an effect the other way counts as inactive or inconclusive. Potency is read from the fitted curve at half-maximal effect.
SMILES,HP1b chromo inh,BAZ2B inh,G9a inh,Sfp inh,JMJD2A Tudor inh,L3MBTL1 block
COc1ccc(/C=C2\SC(=O)N(CC(=O)Nc3ccc(O)cc3)C2=O)cc1OC,11%,6%,24%,-2%,-3%,x
COc1ccc(Cl)cc1NC(=O)CCS(=O)(=O)c1cccc2nonc12,29%,-18%,-23%[59 µM],x,-22%,x
CC1=C/C(=C(\c2cc(C)c(O)c(Br)c2)c2ccccc2S(=O)(=O)O)C=C(Br)C1=O,28µM*,20µM*,14µM*,45µM*,u,22µM*
CCN(C(=O)Cn1nnc2sc(-c3ccccc3)cc2c1=O)c1cccc(C)c1,-18%,-37%,4.5µM*,x,u,x
CSc1ccc(Nc2nn(-c3ccc(OC(F)(F)F)cc3)nc2C(C)=O)cc1,5%,2%,8%[59 µM],x,-20%,x
CCOC(=O)C1=C(CN2CCN(c3ccccc3)CC2)NC(=O)NC1c1ccc(C)cc1 (configuration not stated),4%,x,-58%[59 µM],x,-20%,x
Cc1cc(C(=O)COC(=O)c2ccc([N+](=O)[O-])o2)c(C)n1CC1CCCO1 (configuration not stated),10%,u,45µM*,-3%,-27%,u
Cc1nn(-c2ccccc2)c2nc(-c3ccncc3)cc(C(=O)NCc3ccco3)c12,-12%,-1%,50µM*,-25%,u,-1%
Cc1cc([N+](=O)[O-])nn1CC(=O)Nc1sc2c(c1C(N)=O)CCCC2,-17%,-26%,32µM*,-15%,-25%,0%
O=C(NCCCn1ccnc1)c1ccc(-c2ccccc2)cc1,24%,u,15%,12%,-17%,x
O=C(Nc1cc(Cl)ccc1Cl)c1cc(S(=O)(=O)N2CCCc3ccccc32)ccc1F,65%,16%,-3%[59 µM],x,5%,x
COc1ccc(C)cc1NC(=O)N1CCCn2nc(C)cc21,11%,-1%[57.1 µM],1%[59 µM],x,-11%,x
CN1c2ccccc2C(C)(C)C12CC(CCl)=NO2 (configuration not stated),23%,-6%,-10%[2.33 µM],-8%,-21%,5%
CCC(C)NC(=O)C1=CCN(S(=O)(=O)c2ccc(C)cc2)CC1 (configuration not stated),6%,0%,50µM*,1%,-12%,x
O=S(=O)(c1cccs1)N1CCN(c2ccccc2)CC1,2%,0%,12%,2%,-7%,x
CCCCC/C=C\C\C=C/C=C/C=C/[C@@H](SC[C@H](N)C(=O)NCC(=O)O)[C@@H](O)CCCC(=O)O,x,x,28%[59 µM],3%,x,x
Cn1nc(-c2ccccc2F)c2cc(C(=O)NCc3cccc(Cl)c3)sc21,4%,-8%,-10%[59 µM],x,-26%,x
CCc1oc(C(=O)OC)cc1CSC(=N)N,12%,-6%,50µM*,12%,-15%,0%
COc1ccc(C2C(C(=O)c3ccco3)=C(O)C(=O)N2CCN2CCOCC2)c(OC)c1 (configuration not stated),31%,-32%,35µM*,-1%,u,x
CCOc1ccc(C(=O)N(Cc2nc(-c3cccc(C)c3)no2)C(C)C)cc1,90%,75%,55%[59 µM],x,3%,x
CCc1nnc(NS(=O)(=O)c2ccc(NC(=O)c3ccc(S(=O)(=O)N(CC)CC)cc3)cc2)s1,66%,2%,-12%,17%,-14%,x
Cc1cc(-n2c(C)cc(C(=O)CSc3nncn3C(C)C)c2C)no1,14%,-32%,56µM*,x,-26%,-4%
CCCCC(=O)NNC(=S)NC(=O)c1ccc([N+](=O)[O-])cc1,u,u,2.8µM*,20µM*,32µM*,-1%
O=C(c1ccc([N+](=O)[O-])cc1)N1c2ncnn2C2(CCCCC2)[C@@H]2CCCC[C@@H]21,9%,-35%,-6%[59 µM],x,-15%,x
CC(/C=C/c1ccco1)=N/NC(=O)CNc1ccccc1C,-3%,-38%,-6%[59 µM],50µM*,-27%,x
SMILES,HP1b chromo inh,BAZ2B inh,G9a inh,Sfp inh,JMJD2A Tudor inh,L3MBTL1 block
CCNC(=O)NC(=O)C(C)Sc1nnc(COc2ccccc2Cl)o1 (configuration not stated),63%,u,18µM*,-13%,u,x
COC(=O)C1(C(=O)OC)CC2=C[C@H](CC2=O)Cc2ccccc2[C@@H]1C[N+](=O)[O-],x,x,x,-14%,x,x
CCC(=O)Nc1ccc(CC)cc1-c1nc2ccccc2n(CC(=O)Nc2cccc(OC)c2)c1=O,29%,-2%,-26%[59 µM],x,-8%,x
CCn1cc(C(=O)O)c(=O)c2cnc(N3CCN(C(=S)NC(=O)c4ccc(Br)cc4)CC3)nc21,27%,1%,x,22%,56µM*,14%
NC(=O)n1c(O)c(C(=O)c2cccs2)c2cc(Cl)ccc21,x,x,u,-25%,x,x
COc1ccc(NC(=O)CSc2n[nH]c(-c3ccccn3)n2)cc1,36%,3.5µM*,-3%,-13%,4µM*,x
Cc1ccc(-n2cc(CNCCc3ncc(C)[nH]3)c(-c3ccc(F)cc3)n2)cc1,-5%,u,-22%,56µM*,56µM*,-22%
CCOc1cc(/C=C/c2cc(C(=O)O)c3ccccc3n2)ccc1OC,47%,13%,71µM*,-7%,2%,1%
COc1nsnc1NS(=O)(=O)c1ccc(NC(=S)NC(=O)c2ccncc2)cc1,-23%,-27%,-9%[59 µM],79µM*,-25%,-8%
CSc1oc(-c2ccco2)nc1S(=O)(=O)c1ccc(Br)cc1,28%,-32%,40µM*,-2%,-33%,-12%
O=C(NNS(=O)(=O)c1ccc(F)cc1)c1ccccc1O,24%,u,32µM*,11%,2%,-11%
COC(=O)C1=NN(N=O)C2(CC(=O)N(c3cc(C)cc(C)c3)C2=O)C1 (configuration not stated),36%,-2%,14µM*,-23%,u,x
CC(C)(C)c1ccc(C(=O)NNc2cc(Cl)cc(Cl)c2)cc1,65%,-10%,22µM*,14%,-2%,-2%
Nc1nc2sc3c(c2cc1C(=O)NCC(=O)O)CCCC3,35%,-14%,u,-13%,-12%,x
COc1ccccc1Nc1cc(C)nc2c(C)ccc([N+](=O)[O-])c12,16µM*,11µM*,25µM*,-9%,10µM*,u
CCOC(=O)C1=C(C)OC(N)=C(C#N)C1c1cc(SCC)oc1C (configuration not stated),21%,u,45µM*,11%,-18%,x
CC(C)(Oc1ccc(Cl)cc1)C(=O)Nc1nnc2n1CCS2,11%[57 µM],u,21%[59 µM],x,79µM*,x
